Only a selection was taken, and hits are over-represented in it overall.
Dicer processing = inhibitors of Dicer pre-microRNA processing, primary screen, biochemical, cat-ELCCA, chemiluminescence; Endoribonuclease Dicer (Homo sapiens), Q9UPY3; cat-ELCCA pre-miR-21 Dicer processing; hits give high values; z-score at 25 µM; hit rate 6% among 47,000; AID 1347074, 2019; in the data active means z-score above about 3, passing the limit was not always enough;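 further: plate controls were vehicle for no effect and no enzyme for full effect; higher signal means more uncleaved substrate so more Dicer inhibition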
* = called active by the depositor.

SMILES | Dicer processing
Cc1cc(C(=O)N=S(C)(=O)c2cccs2)no1 (centres undefined) | -1.1
Cc1ccc(CN2C(=O)C(O)(c3c(C)[nH]c4ccccc34)c3ccccc32)cc1 (centres undefined) | 1.4
COC(=O)c1ccc(S(=O)(=O)N2CCCN(c3cccc(C(F)(F)F)n3)CC2)n1C | 2.9
CCc1ccc2[nH]c(C(=O)Nc3ccc(Br)c(C)n3)cc2c1 | 44*
COc1cccc(/C=N/NC(=O)CN2C(=O)CSc3ccccc32)c1 | 3.2*
N#CC1=C2N=C(N)c3ccccc3N2C2=C(C(=O)CCC2)C1c1ccc(Cl)cc1 (centres undefined) | 2
O=c1oc2ccccc2c2c1nnn2C1CCCCC1 | -0.64
Cc1ccc(CN(C)CCc2ccccn2)cc1 | 1.5
CN(NC(=S)Nc1cc(Cl)ccc1Cl)c1ccc(C(F)(F)F)cc1[N+](=O)[O-] | 0.23
Cc1c2c(=O)n(-c3ccccc3)[nH]c2cc(=O)n1Cc1ccc2c(c1)OCO2 | -2
O=C1C(=O)N(CCCN2CCOCC2)C(c2cccc(Br)c2)/C1=C(\O)c1ccccc1 (centres undefined) | -4.4
Nc1cccc(/C=C/c2nc3ccc(N)cc3[nH]2)c1 | 3.7*
Cc1cccc2nc(-c3cccs3)oc(=O)c12 | -1.3
COc1ccc(Cl)cc1NC(=O)Nc1sccc1-c1nc2ccccc2s1 | 5.1*
CN(C)CCN1C(=O)C(=O)/C(=C(/O)c2ccccc2)C1c1ccc(Br)cc1 (centres undefined) | 0.89
Cc1cccc(NC(c2cccc(O)c2)c2ccc3ccc(C)nc3c2O)n1 (centres undefined) | 0.83
N#CCOc1cc(Sc2ccccc2)ccc1[N+](=O)[O-] | -0.06
Nc1ccc2oc(-c3cccc4ccccc34)nc2c1 | 5.2*
CN(C)/C=C/C=C/C=C1\c2ccccc2-c2ccc([N+](=O)[O-])cc21 | -0.95
O=C1CC(c2ccccc2)Sc2nc(-c3cccc4ccccc34)nn21 (centres undefined) | 0.94
O=[N+]([O-])c1ccc2c(c1)NC(c1ccc([N+](=O)[O-])s1)N2 (centres undefined) | -1.1
COc1cc(NC(=O)C(=O)NC2CC(C)(C)NC(C)(C)C2)c(OC)cc1Cl | 1
O=C(Nc1cccc(-c2nc3ccccc3o2)c1)c1ccc([N+](=O)[O-])o1 | 3.5*
Cc1cc(C)c(CN2C(=O)C(=O)c3ccccc32)cc1CN1C(=O)C(=O)c2ccccc21 | 3.6*
Cc1cc(C)c2cc(C(=O)NCCc3ccccc3)[nH]c2c1 | -3.8
SMILES | Dicer processing
COC(=O)c1sc(N(C)C)c(C#N)c1-c1ccccc1 | -0.43
O=C(Nc1ccc(Cl)cc1)O/N=C\c1ccc(C#Cc2ccccc2)cc1 | 0.34
COc1ccc(OCc2nc3ccccc3[nH]2)cc1 | 1.1
Cc1cc2c(cc1C)CSC(C)(C)SC2 | 0.22
O=C(C1CCCCC1)N(c1ccc2oc(=O)sc2c1)S(=O)(=O)c1cccs1 | 3.7*
CCCN1C(=O)C2(/C(=C(/O)c3ccc(C)c(F)c3)C(=O)C(=O)N2CCCOC)c2ccccc21 (centres undefined) | 1
CCCCCCCNc1c2c3c(cccc3n(C)c1=O)C(=O)c1ccccc1-2 | -0.78
O=C1C2C3c4ccccc4C(c4ccccc43)C2C(=O)N1c1ccc(Cl)c(Cl)c1 (centres undefined) | 1.1
CCCc1[nH]nc2c1C(c1ccc(Cl)cc1)C(C#N)=C(N)O2 (centres undefined) | -3.2
CN(C)c1ccsc1C(=O)NNS(=O)(=O)c1cc(C(F)(F)F)cc(C(F)(F)F)c1 | 0.8
Cc1cc(C)cc(Oc2coc3cc(OC(C)C(=O)OCC(C)C)ccc3c2=O)c1 (centres undefined) | 3.6*
CN(Cc1ccccc1)C(=O)c1cc2n(n1)C(C(F)(F)F)CC(c1ccccc1)N2 (centres undefined) | 3*
Cc1cc(C)c(Nc2n[nH]c(=S)s2)c(C)c1 | -0.74
CCOc1ccc(-c2nc3cc(N)ccc3o2)cc1 | 1.5
O=C1CCCc2[nH]c(=O)cc(C(F)(F)F)c21 | 0.87
O=C(COc1ccc2c(c1)oc(=O)c1ccccc12)OCc1ccccc1 | 4.5*
COC(=O)C(C)(C)S(=O)(=O)c1ccc(C(F)(F)F)cn1 | -0.28
Cc1cc(C)c(S(=O)(=O)N2CCN(Cc3ccc4c(c3)OCO4)CC2)cc1C | 5.2
CC1(C)Cc2c(c(-c3ccco3)nc3sc4c(N5CCCC5)ncnc4c23)CO1 | -0.87
CCOC(=O)c1ccc(NC(=S)NN)cc1 | 3.5*
Cc1cc(-c2ccccc2)nc2oc3c(=O)[nH]cnc3c12 | -0.52
Cc1ccc2oc(-c3ccc(N)cc3)nc2c1 | 2.9
Oc1ccc2ncccc2c1C(Nc1ccccn1)c1ccc(Cl)cc1 (centres undefined) | 1.5
O=c1oc(-c2ccc(Br)cc2)nc2scc(-c3cccs3)c12 | 0.83
COc1ccc(-c2cc(-c3ccc(OC)cc3)c3c(=O)n(C)c(=O)n(C)c3n2)cc1 | 3.4*
SMILES | Dicer processing
N#C/C(=C\c1ccc(Cl)cc1)S(=O)(=O)Cc1ccco1 | -0.03
FC(F)(F)c1c2c(nc3cc(C4CC4)nn13)-c1ccccc1CC2 | -0.88
COC(=O)/C=C1\S/C(=N\c2ccccn2)N(c2cccc(C(F)(F)F)c2)C1=O | -0.16
Cc1c(CNC(=O)c2nn3c(c2Cl)NC(c2cccs2)CC3C(F)(F)F)cnn1C (centres undefined) | 1.2
Cc1ccn2cc(-c3cccc(S(=O)(=O)N(C)C)c3)nc2c1 | 0.25
Cc1ccccc1N1OC2C(=O)N(C)C(=O)C2C1c1cccs1 (centres undefined) | 0.43
Cc1csc(-c2cn(C(C)C)c(=O)n(Cc3ccccc3)c2=O)n1 | -0.87
COc1ccc(OCc2nc(C#N)c(N3CCN(c4ccccc4)CC3)o2)cc1 | 3*
Cc1ccc(Cl)cc1NC(=S)Nc1ccc(-n2nccc2C(F)(F)F)cc1 | 0.41
Cc1sc2c(c1C)C(=O)/C(=C\Nc1ncccn1)S(=O)(=O)N2C | 2
O=S(=O)(CCN(Cc1cccs1)C(=S)Nc1cccc(F)c1)c1ccc(Cl)cc1 | -1.9
NC(=S)Nc1csc(C(F)(F)F)c1-c1ccccc1 | 3.3*
O=C1Nc2ccccc2C1=Nc1ccc(Cc2ccc(N=C3C(=O)Nc4ccccc43)cc2)cc1 | 3.9*
CC(C)c1ccc(NC(=S)NN(C)C)cc1 | 2.9
Cc1ccc2c(n1)CC(C)(C)C/C2=N/O | -0.07
COC(OC)c1nc(SCC(=O)Nc2cccc(Cl)c2)ncc1C(=O)O | -2.1
O=C(Nc1ccccc1)N(Cc1ccccc1)c1cccc2ccccc12 | -2.8
CCOC(=O)c1cnn(-c2ccccc2)c1NC(=O)Nc1cccc(Cl)c1 | -0.56
Cc1ccc(-c2nnn(CC(=O)NNC(=O)N3CCOCC3)n2)cc1 | -1.1
C=CCN1C(=O)C(O)(CC(=O)c2ccc3c(c2)OCCO3)c2ccccc21 (centres undefined) | 0.54
CCOC(=O)c1c(C)n(C)c2c1cc(O)c1ccccc12 | 0.73
C=C(C)Cn1c(SCCC)nc2sc3c(c2c1=O)CC(C)(C)OC3 | 4.3
O=C(Nc1ccc(Cl)cc1)c1cnn(-c2ccccc2)c1C(F)(F)F | -1.1
CCCc1nn(C)cc1C(=O)NCC(=O)OCC | 4.8*
Cc1onc(-c2ccccc2)c1C(=O)OCC(=O)c1ccccc1 | 2
SMILES | Dicer processing
Cc1ccc(-c2nnc3c4cnn(-c5cccc(C)c5)c4ncn23)cc1 | 0.2
CCOC(=O)C1=C(N)Oc2ccc3ccccc3c2C1c1cccc(O)c1 (centres undefined) | 3.5*
COC(=O)C(C)Oc1ccc2c(=O)c(Oc3ccccc3Cl)coc2c1 (centres undefined) | -0.38
O=C(CSc1nc2c(Cl)cc(Cl)cc2s1)Nc1ccc(Cl)cc1 | -0.89
CNc1nc(C)c([N+](=O)[O-])c(C)c1C#N | 0.23
COC(=O)COc1ccc2c(=O)c(Oc3ccccc3Cl)c(C(F)(F)F)oc2c1 | -1.1
CCOC(=O)c1cc(CC)sc1NC(=O)CSc1ccc(Cl)cc1 | -1.1
O=C(CCSc1nnc(NC(=O)Cn2c(=O)oc3ccccc32)s1)Nc1ccccc1 | 2.6

Bioassay records from PubChem.
